Compound activity (PubChem)
Sm TGR block – S. mansoni TGR enzyme inhibition | Q962Y6 | purified TGR, DTNB reduction, TNB absorbance 405 nm | Potency, µM (series often up to 114 µM), without a hit: at the top dose activity change, negative = inhibition, hits mostly inhibitors | 360,000 tested, 3% active | AID 485364; also: potency is read from the fitted curve at half-maximal effect; nearly all actives have a fitted effect of over 60% in size
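Kinetic colorimetric format: TGR-catalysed, NADPH-driven DTNB reduction monitored via TNB absorbance. Enzyme dispensed at 20 nM; compound exposure 15 min at room temperature before reaction start.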
Tb PYK inh – blocks Trypanosoma brucei pyruvate kinase | Q57TT1 | TbPYK enzyme, Kinase-Glo Plus ATP luminescence, 45 min | Potency, µM (series often up to 76.8 µM), inactives show at the top dose activity, negative = inhibition, usual class: inhibitors | 410,000 tested, 0.12% active; also: potency is read from the fitted curve at half-maximal effect; nearly all actives have a fitted effect of over 50% in size
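Readout: single end-point luminescence (Kinase-Glo Plus, 10 min). Reaction conditions were TbPYK/substrate plus 130 uM ADP, 45 min at RT, pH 7.2 TEA buffer. No-enzyme wells served as controls, and data were normalized before concentration-response fitting.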
HCMV antiviral – inhibitors of human cytomegalovirus. HFF cells, HCMV-luciferase reporter, 72 h; hits give low values. activity change, negative = inhibition, % at 57.5 µM. AID 1259415. 410,000 tested, 4.5% active; in the data active = activity change below about -60%; inconclusive = no clear call, values can overlap the other calls; inactive = above about -39%
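Inhibition of viral replication was scored as loss of reporter luminescence in HFFs infected with HCMV-luciferase (MOI 1 PFU/cell) for 72 h; compounds tested at 2 doses, normalized to buffer and Salinomycin controls.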
Giardia FBPA inh – inhibitors of Giardia lamblia fructose-1,6-bisphosphate aldolase; Potency, µM (highest dose often 59.6 µM), without a hit: at the highest dose activity, negative = inhibition, actives largely listed as inhibitors; 290,000 tested, 0.71% active; purified Giardia FBPA; A8B2U2; also: potency is read from the fitted curve at half-maximal effect; nearly all actives have a fitted effect of over 55% in size
Target sequence (A8B2U2 whole entry, looked up): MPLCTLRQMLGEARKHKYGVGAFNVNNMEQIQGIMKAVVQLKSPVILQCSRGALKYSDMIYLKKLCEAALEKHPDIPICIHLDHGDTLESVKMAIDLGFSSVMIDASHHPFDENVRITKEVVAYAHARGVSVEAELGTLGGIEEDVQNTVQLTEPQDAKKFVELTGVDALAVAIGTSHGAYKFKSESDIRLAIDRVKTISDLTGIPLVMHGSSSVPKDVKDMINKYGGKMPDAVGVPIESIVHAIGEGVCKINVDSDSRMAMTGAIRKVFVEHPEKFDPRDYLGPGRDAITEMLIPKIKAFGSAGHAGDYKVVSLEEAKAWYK
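40 nM FBPA preincubated 10 min at RT with compound (up to 57.5 uM final), then substrate plus GAPDH/TPI/NAD/arsenate coupling and diaphorase/resazurin added. Fluorescence read after 20 min at RT, 525/598 nm.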
FMDV antiviral – antivirals against foot and mouth disease virus. AID 1159524. Potency, µM (top dose mostly 57.9 µM), for the others: at the top dose activity change, negative = inhibition, hits mostly inhibitors. 410,000 tested, 1.2% active. FMDV antiviral cell-based qHTS; calls by dose curve; tested in HEK293T cells; also: read-out not given here; potency is read from the fitted curve at half-maximal effect; nearly all actives have a fitted effect of over 45% in size
RE007 growth inh – less growth of the S. pombe RE007 Vpr strain; Potency, µM (titrated, usually from 92.2 µM), for inactives: top-dose activity change, negative = less growth, usual class: inhibitors; 360,000 tested, 0.21% active; S. pombe RE007 Vpr strain, BacTiter-Glo ATP luminescence, 24 h; active = well fitted falling curve with a large enough effect; inconclusive = small, poorly fitted or top-dose-only effect; inactive = no such curve, though single readings can be large or run the other way; also: potency is read from the fitted curve at half-maximal effect; nearly all actives have a fitted effect of over 50% in size
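Fission yeast RE007 carrying one integrated HIV-1 vpr copy, seeded at OD 0.01 in PMG+AL medium with 23 nL pinned compound. Grown 24 h at 30 degrees; viability read by BacTiter-Glo luminescence after 5 min.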
Starred values were filed as active, the others as inactive; ? = inconclusive; / = no result given; [ ] = remark or other dose. Most compounds without a hit are left out; they make up all but 7.7% or so of the library. Unless noted, calls follow the shape of the dose curve; as a rule, active = well fitted curve in the direction sought with a large enough effect; inconclusive = small, poorly fitted or top-dose-only effect, or another doubt; inactive = no such curve, though single readings can be large; an effect the other way counts as inactive or inconclusive. % is scaled to controls: 0 for no effect and ±100 for the full control effect.

SMILES	Sm TGR block	Tb PYK inh	HCMV antiviral	Giardia FBPA inh	FMDV antiviral	RE007 growth inh
CCCCCCCCCC1NC(C(=O)O)Cc2c1[nH]c1ccccc21 (stereo unspecified)	/	4%	-15	/	-19%	-1%
O=C(N/N=C1/C[C@@H](O)[C@@H](O)[C@@H]2[C@@H]3C(=O)N(Cc4ccc5c(c4)OCO5)C(=O)[C@H]3CC[C@H]12)OCc1ccccc1	/	/	/	5%[12.9 µM]	/	/
Cc1cc2ncn(/N=C/c3ccc([N+](=O)[O-])o3)c2cc1C	-4%	6%	-62*	-3%	/	11%
Cc1c(NC=C(C#N)C#N)c(=O)n(-c2ccccc2)n1C	0%	-1%	48	-4%	2%	2%
CCCOc1ccccc1C(=O)N(Cc1cccs1)C1CCS(=O)(=O)C1 (stereo unspecified)	8%	3%	35	12%	0%	27%
CCCCCCc1cc2cc(C(=O)Nc3ccccc3)c(=O)oc2cc1O	-7%	0%	-100*	-2%	?	10%
O=C1CC(N2CC=C(c3ccccc3)CC2)C(=O)N1c1ccc(F)cc1 (stereo unspecified)	8.9µM*	-3%	/	?	-13%	?
Cn1c(SCC(=O)N/N=C/c2ccc([N+](=O)[O-])s2)nnc1-c1ccccc1	?	2%	-91*	-11%	?	-7%
COc1cccc(NC(=O)Cn2c3ccc(F)cc3c3nc4n(c(=O)c32)CCCS4)c1	-24%	-6%	-61*	/	-7%	2%
Cn1ccc2cc(S(=O)(=O)N3CCN(C(=O)Nc4cccc(F)c4)CC3)ccc21	3%	-1%	-9	/	-20%	/
Cc1[nH]n(-c2ccc([N+](=O)[O-])cc2)c(=O)c1C=NCCN1CCN(C(=O)c2cccc(F)c2)CC1	-2%	-7%	44	5%	-12%	8.9µM*
COc1ccc(CCNC(=S)NC(=O)c2ccccc2)cc1OC	50µM*	0%	-7	-2%	-27%	8%
Cc1nc(NCCCn2ccnc2)c2ccccc2n1	-5%[11.4 µM]	-5%	-8	-20%	-8%	-16%
COc1ccc2oc(=O)c(C(=O)N3CCN(C(=O)c4ccccc4)CC3)cc2c1	-8%	4%	-95*	0%	-17%	2%
CCOC(=O)c1c(C)oc2c(F)c(F)c(F)c(F)c2c1=O	32µM*	-2%	-104*	-9%	11µM*	-21%
Cc1cc2nn(-c3ccc(F)cc3)nc2cc1NC(=O)c1cccc([N+](=O)[O-])c1C	15%	-6%	41	/	18%	/
COc1ccc(NC(=O)Cn2nnc(-c3ccccc3NS(=O)(=O)c3ccc(OC)cc3)n2)cc1	-3%	0%	-12	25%	-20%	-10%
O=C(NCC(c1cccs1)S(=O)(=O)c1cccs1)c1ccc(C(F)(F)F)cc1 (stereo unspecified)	?	4%	-5	/	-3%	/
COc1ccccc1CNC(=O)COC(=O)c1n[nH]c2ccccc12	0%	7%	-25	?	?	-10%
Cc1cccc(CS(=O)(=O)c2ncc(Cl)c(C(=O)Nc3nc4ccc(F)cc4s3)n2)c1	-28%	1%	-60*	/	16µM*	/
O=C1CC(c2ccccc2)CC(=O)C1Sc1ccc(Cl)cc1 (stereo unspecified)	?	-7%	26	8%	8%	6%
COc1cccc(CNC(=O)CCS(=O)(=O)c2cccc3nonc23)c1	45µM*	-2%	14	0%	6%	?
Cc1ccc(NC(=O)Nc2nnc(N3CCCCC3)s2)c(C)c1	2%	-12%	18	/	12%	/
COc1ccc(NC(=O)/C(Cl)=C(/Cl)S(=O)Cc2ccccc2Cl)cn1 (stereo unspecified)	0.089µM*	30%	/	-1%	3.2µM*	?
S=C(NCCc1ccccc1)Nc1ccccn1	?	?	25	-1%	54%	-19%
SMILES	Sm TGR block	Tb PYK inh	HCMV antiviral	Giardia FBPA inh	FMDV antiviral	RE007 growth inh
Cc1ccc(-c2nc(S(=O)(=O)c3ccc(C)cc3)c(N3CCN(c4ccccc4)CC3)o2)cc1	2%	-3%	0	/	-25%	/
CN1\C(=C/C=C/C=C/C=[N+](C)C)C(C)(C)c2ccccc21	1%	?	2	-16%	16µM*	?
Fc1ccccc1CSc1ccc(-c2ccco2)nn1	32µM*	-7%	-18	-1%	25%	3%
COc1ccc(-c2nc3sc(CCNS(=O)(=O)c4c(C)cc(C)cc4C)c(C)n3n2)cc1	1%	6%	-83*	/	17%	/
Brc1ccc(CN2CCCc3nc(-c4ccccc4)ccc32)cc1	/	/	-81*	/	/	/
Cc1ccccc1CN1[C@@H](C)[C@H](c2ccccc2)Oc2cccc(NCCc3ccccc3)c2S1(=O)=O	/	/	-10	/	/	/
FC(F)(F)c1ccc(/C=N/n2c(COc3ccccc3)n[nH]c2=S)cc1	-15%	-26%	-66*	26%	-15%	3%
Cc1ccc(-c2nc3ccccc3[nH]2)s1	-33%	?	99	?	14%	20µM*
CC(=O)Nc1ccc(NC(=O)C(C)Oc2ccccc2F)cc1 (stereo unspecified)	3%	-17%	25	-1%	26%	12%
CCNc1nc(NCC)n2c(SC(C(=O)Nc3cc(Cl)cc(Cl)c3)c3ccccc3)nnc2n1 (stereo unspecified)	-2%	-6%	-101*	1%	-1%	2%
Cc1ccc(C(=O)Nc2ccc(-c3nc4ccccc4s3)c(O)c2)c(C)c1	31%	3%	-63*	/	13%	/
COc1ccc(OCC(=O)Nc2ccc3c(c2)nc(CCN2CCN(c4ccccn4)CC2)n3C)cc1	/	-3%	?	/	?	-12%
O=C(c1ccco1)N(Cc1cccc(F)c1)C1CCS(=O)(=O)C1 (stereo unspecified)	-11%	19%	10	13%	-18%	15%
CC1CN(C(=O)c2ccc(COc3ccc4ccccc4c3)o2)CC(C)O1 (stereo unspecified)	32µM*	0%	45	-20%	43%	-11%
CC(C)c1ccc(C2c3c(-c4ccccc4O)n[nH]c3C(=O)N2CCc2ccccc2)cc1 (stereo unspecified)	11%	-5%	-100*	/	-7%	/
O=C(NCc1ccccc1)c1cc(C2CCCCN2S(=O)(=O)c2ccccc2)on1 (stereo unspecified)	/	5%	-19	/	1%	-7%
O=C(NCc1ccc(Cl)cc1)C1CCN(C(=O)Cc2ccccc2)CC1	7%	-6%	-68*	7%	-19%	-7%
CC(=O)c1c(C)[nH]c(=S)c(C#N)c1-c1ccc(Cl)cc1	5%	?	13	24%	-12%	7%
COc1ccc2oc(=O)c(/C(C)=N/Nc3ccccc3)cc2c1	45µM*	-9%	-15	-6%	-14%	-8%
Cc1ccc(Nc2nc(NCc3ccccc3)nc3ccsc23)c(C)c1	/	5%	-62*	/	?	-29%
NC1(C(=O)O)CSSC1	/	2%	-80*	/	-1%	-2%
